# From article PMC7862700, “An all-to-all approach to the identification of sequence-specific readers for epigenetic DNA modifications on cytosine”
# Assays:
# Assay in all cases: DAPPL (digital affinity profiling via proximity ligation, sequencing); 10 mM Tris-HCl pH 7.5, 50 mM NaCl, 1 mM DTT, 4% glycerol, room temperature, 30 min; GST-TFs on glutathione beads, 16-mer random dsDNA library, 0.1% formaldehyde crosslink after washing; high values mean tight binding
# [1] = molecular target: T1, FLI1 (Homo sapiens, UniProt Q01543 1-452); details: protein: recombinant; tags: N-terminal GST; dsDNA, one strand shown
# T1 sequence: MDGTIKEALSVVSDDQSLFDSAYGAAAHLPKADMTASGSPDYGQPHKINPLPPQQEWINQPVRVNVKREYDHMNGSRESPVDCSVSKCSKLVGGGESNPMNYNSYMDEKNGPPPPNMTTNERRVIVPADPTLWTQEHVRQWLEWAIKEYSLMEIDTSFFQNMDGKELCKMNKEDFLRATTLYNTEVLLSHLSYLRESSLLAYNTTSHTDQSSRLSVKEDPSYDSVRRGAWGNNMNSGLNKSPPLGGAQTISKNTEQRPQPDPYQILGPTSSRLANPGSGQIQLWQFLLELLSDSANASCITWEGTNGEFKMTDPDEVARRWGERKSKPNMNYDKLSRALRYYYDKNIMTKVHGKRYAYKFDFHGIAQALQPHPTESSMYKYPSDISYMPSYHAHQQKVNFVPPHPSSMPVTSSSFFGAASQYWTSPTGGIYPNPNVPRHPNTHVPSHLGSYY
# In short: (§1)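 Pools of DNA-barcoded human transcription factors, expressed in yeast as GST fusions on glutathione beads and combined with a tag-only sample, were incubated with 200 nmole of a 16-mer random double-stranded DNA library. Incubation took 30 min at room temperature in Tris/NaCl/DTT/glycerol buffer and was followed by washing, 0.1% formaldehyde crosslinking, proximity ligation (BsaI/T4 ligase, 1 h, 37 °C), PCR amplification and sequencing on an Illumina NextSeq500. Binding signal is the ratio of a hexamer's read frequency for a factor to its frequency for the tag-only sample.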
# [2] = molecular target: T2, ELK1 (Homo sapiens, UniProt P19419 1-428); details: protein: recombinant; tags: N-terminal GST; dsDNA, one strand shown
# T2 sequence: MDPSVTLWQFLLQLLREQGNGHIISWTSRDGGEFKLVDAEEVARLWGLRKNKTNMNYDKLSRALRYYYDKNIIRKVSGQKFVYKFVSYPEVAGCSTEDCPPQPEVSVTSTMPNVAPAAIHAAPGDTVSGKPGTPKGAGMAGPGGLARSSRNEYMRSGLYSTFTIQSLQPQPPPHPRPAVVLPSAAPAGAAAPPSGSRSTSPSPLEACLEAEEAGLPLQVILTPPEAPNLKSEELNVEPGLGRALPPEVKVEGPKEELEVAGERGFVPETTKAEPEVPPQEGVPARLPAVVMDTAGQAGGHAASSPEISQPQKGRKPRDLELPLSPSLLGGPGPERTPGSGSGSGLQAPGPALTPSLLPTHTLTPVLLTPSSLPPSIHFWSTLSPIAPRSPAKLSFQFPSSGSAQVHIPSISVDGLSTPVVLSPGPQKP
# In short: as §1
# [3] = molecular target: T3, GABPA (Homo sapiens, UniProt Q06546 1-454); details: protein: recombinant; tags: N-terminal GST; dsDNA, one strand shown
# T3 sequence: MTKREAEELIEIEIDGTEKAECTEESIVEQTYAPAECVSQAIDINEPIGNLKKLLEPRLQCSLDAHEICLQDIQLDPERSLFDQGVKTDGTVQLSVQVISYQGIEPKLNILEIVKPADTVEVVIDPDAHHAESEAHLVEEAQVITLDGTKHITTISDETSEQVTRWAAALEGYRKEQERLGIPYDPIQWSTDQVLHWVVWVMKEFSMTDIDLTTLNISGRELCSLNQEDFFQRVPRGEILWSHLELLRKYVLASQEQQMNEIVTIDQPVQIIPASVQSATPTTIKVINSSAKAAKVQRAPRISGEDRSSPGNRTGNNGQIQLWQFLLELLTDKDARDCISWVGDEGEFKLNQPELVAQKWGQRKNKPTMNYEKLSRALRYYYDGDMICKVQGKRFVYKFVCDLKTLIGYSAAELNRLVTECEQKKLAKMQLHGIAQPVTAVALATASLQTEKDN
# In short: as §1
# [4] = molecular target: T4, ERG (Homo sapiens, UniProt P11308 1-479); details: protein: recombinant; tags: N-terminal GST; dsDNA, one strand shown
# T4 sequence: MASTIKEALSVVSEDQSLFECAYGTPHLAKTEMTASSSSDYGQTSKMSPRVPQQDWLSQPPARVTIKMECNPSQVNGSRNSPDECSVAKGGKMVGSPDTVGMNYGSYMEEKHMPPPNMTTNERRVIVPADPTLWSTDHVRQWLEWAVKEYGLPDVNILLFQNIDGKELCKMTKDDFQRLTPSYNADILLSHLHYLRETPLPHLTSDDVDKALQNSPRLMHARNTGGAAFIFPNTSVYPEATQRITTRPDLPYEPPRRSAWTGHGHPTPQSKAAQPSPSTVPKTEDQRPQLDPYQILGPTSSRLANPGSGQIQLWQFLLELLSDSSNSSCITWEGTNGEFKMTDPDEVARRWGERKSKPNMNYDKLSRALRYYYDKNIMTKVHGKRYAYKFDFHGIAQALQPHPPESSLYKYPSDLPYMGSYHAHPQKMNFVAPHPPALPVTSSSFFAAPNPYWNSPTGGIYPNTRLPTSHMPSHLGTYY
# In short: as §1
# [5] = molecular target: ELF1 (Homo sapiens, UniProt P32519 1-619); details: protein: recombinant; tags: N-terminal GST; dsDNA, one strand shown
# Chain of ELF1 (P32519 whole entry): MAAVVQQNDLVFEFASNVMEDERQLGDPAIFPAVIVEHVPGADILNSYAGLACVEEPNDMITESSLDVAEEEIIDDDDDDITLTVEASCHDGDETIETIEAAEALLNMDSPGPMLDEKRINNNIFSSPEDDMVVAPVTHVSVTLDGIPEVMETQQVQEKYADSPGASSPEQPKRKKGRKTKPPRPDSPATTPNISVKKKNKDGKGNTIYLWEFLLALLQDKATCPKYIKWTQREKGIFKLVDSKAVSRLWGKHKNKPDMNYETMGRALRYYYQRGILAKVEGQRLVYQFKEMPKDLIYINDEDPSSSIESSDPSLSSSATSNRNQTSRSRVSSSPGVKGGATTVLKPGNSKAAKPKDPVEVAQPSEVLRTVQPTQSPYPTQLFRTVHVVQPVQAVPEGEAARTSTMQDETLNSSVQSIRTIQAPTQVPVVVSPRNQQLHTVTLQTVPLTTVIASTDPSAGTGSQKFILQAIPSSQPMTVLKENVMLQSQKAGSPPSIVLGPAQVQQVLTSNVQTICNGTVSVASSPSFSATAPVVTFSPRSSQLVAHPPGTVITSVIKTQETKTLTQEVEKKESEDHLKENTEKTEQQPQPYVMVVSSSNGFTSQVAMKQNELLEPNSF
# In short: as §1
# [6] = molecular target: T5, EHF (Homo sapiens, UniProt Q9NZC4 1-300); details: protein: recombinant; tags: N-terminal GST; dsDNA, one strand shown
# T5 sequence: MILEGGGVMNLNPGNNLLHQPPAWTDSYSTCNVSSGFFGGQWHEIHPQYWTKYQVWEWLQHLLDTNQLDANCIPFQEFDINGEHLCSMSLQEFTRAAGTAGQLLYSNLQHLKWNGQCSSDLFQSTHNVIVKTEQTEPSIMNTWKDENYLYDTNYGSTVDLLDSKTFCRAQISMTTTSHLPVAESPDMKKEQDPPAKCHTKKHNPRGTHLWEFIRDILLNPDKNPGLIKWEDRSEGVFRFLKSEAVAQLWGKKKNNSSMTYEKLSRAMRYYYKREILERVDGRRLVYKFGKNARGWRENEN
# In short: as §1
# [7] = molecular target: SPI1 (Homo sapiens, UniProt P17947 1-270); details: protein: recombinant; tags: N-terminal GST; dsDNA, one strand shown
# In short: as §1
# [8] = molecular target: SPIB (Homo sapiens, UniProt Q01892 1-262); details: protein: recombinant; tags: N-terminal GST; dsDNA, one strand shown
# Chain of SPIB (Q01892 whole entry): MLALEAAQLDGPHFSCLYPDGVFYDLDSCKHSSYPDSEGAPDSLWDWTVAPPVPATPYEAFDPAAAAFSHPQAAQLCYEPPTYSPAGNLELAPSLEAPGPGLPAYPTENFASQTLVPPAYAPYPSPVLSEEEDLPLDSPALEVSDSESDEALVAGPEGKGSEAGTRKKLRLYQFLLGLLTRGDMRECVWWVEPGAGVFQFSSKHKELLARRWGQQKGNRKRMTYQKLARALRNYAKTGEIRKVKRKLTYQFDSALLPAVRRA
# In short: as §1
# [9] = molecular target: T6, FEV (Homo sapiens, UniProt Q99581 1-238); details: protein: recombinant; tags: N-terminal GST; dsDNA, one strand shown
# T6 sequence: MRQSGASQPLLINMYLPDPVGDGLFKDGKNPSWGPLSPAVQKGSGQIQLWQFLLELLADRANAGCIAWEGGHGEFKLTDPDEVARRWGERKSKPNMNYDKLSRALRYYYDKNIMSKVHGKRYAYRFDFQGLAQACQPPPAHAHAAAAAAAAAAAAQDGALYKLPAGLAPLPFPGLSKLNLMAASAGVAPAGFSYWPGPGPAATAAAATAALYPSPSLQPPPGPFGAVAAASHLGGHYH
# In short: as §1
# [10] = molecular target: ETV5 (Homo sapiens, UniProt P41161 1-510); details: protein: recombinant; tags: N-terminal GST; dsDNA, one strand shown
# Chain of ETV5 (P41161 whole entry): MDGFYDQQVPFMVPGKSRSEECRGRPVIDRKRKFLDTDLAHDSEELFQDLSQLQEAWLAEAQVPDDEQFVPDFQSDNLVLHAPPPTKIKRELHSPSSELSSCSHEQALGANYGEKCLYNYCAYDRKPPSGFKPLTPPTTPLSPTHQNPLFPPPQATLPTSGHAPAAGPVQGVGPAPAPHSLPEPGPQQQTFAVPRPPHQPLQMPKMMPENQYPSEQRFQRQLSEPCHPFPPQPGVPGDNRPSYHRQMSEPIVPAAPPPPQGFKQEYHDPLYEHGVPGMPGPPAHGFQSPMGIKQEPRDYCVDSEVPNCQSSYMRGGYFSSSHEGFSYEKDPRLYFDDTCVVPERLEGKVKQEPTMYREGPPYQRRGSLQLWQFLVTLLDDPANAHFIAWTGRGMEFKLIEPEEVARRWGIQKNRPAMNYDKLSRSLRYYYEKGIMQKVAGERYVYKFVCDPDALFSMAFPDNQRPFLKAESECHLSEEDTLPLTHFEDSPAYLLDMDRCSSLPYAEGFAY
# In short: as §1
# [11] = molecular target: HSF1 (Homo sapiens, UniProt Q00613 1-529); details: protein: recombinant; tags: N-terminal GST; chain copies: 3; dsDNA, one strand shown
# Chain of HSF1 (Q00613 whole entry): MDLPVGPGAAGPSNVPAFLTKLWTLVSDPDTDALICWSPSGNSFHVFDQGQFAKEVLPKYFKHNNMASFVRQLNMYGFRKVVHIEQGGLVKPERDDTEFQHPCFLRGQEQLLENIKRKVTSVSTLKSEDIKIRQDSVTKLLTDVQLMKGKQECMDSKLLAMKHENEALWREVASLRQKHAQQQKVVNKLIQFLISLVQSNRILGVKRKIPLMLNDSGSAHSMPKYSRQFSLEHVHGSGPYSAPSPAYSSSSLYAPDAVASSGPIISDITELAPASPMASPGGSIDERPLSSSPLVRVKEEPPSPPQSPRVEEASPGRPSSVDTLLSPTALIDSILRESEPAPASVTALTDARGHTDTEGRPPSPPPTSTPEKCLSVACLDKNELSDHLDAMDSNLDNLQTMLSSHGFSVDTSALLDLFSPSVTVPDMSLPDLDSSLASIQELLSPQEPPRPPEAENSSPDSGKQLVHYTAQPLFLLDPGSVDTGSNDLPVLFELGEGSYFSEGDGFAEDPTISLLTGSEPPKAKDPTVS
# In short: as §1
# [12] = molecular target: T7, SPIC (Homo sapiens, UniProt Q8N5J4 1-248); details: protein: recombinant; tags: N-terminal GST; dsDNA, one strand shown
# T7 sequence: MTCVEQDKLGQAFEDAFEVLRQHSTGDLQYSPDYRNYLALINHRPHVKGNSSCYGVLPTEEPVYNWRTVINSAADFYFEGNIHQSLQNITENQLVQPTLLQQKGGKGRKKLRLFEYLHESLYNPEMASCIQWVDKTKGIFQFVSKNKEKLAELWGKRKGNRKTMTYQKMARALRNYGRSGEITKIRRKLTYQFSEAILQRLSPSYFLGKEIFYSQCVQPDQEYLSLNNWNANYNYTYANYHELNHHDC
# In short: as §1
# [13] = molecular target: ELF4 (Homo sapiens, UniProt Q99607 1-663); details: protein: recombinant; tags: N-terminal GST; dsDNA, one strand shown
# Chain of ELF4 (Q99607 whole entry): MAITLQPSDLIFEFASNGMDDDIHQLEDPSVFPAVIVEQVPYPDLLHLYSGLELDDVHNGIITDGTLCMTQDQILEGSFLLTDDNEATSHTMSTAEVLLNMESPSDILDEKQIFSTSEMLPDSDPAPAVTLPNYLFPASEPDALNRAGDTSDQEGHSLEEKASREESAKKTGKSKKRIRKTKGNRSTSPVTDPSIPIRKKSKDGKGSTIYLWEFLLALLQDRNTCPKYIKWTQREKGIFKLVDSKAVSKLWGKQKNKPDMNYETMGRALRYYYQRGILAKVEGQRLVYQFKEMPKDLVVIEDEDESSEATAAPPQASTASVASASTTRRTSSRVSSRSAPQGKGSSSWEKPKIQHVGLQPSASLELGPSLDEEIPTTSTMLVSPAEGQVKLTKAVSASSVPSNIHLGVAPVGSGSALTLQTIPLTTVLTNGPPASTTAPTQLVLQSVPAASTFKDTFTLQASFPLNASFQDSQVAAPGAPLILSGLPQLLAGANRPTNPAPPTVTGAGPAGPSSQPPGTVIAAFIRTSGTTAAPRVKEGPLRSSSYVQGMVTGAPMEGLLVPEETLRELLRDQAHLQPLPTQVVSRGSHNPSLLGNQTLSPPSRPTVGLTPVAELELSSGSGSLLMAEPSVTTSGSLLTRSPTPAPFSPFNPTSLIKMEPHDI
# In short: as §1
# [14] = molecular target: T8, ELK4 (Homo sapiens, UniProt P28324-2 1-405); details: protein: recombinant; tags: N-terminal GST; dsDNA, one strand shown
# T8 sequence: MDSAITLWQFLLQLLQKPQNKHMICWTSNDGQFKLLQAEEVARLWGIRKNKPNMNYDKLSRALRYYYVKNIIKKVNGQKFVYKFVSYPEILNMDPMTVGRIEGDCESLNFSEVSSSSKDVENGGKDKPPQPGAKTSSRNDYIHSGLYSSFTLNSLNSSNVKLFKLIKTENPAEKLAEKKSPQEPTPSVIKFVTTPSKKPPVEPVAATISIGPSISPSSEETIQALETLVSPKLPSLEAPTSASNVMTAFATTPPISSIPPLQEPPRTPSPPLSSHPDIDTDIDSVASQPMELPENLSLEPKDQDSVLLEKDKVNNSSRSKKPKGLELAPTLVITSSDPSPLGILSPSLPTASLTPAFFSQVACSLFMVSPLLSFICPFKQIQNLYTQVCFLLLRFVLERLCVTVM
# In short: as §1
# [15] = molecular target: T9, ETV2 (Homo sapiens, UniProt O00321 1-342); details: protein: recombinant; tags: N-terminal GST; dsDNA, one strand shown
# T9 sequence: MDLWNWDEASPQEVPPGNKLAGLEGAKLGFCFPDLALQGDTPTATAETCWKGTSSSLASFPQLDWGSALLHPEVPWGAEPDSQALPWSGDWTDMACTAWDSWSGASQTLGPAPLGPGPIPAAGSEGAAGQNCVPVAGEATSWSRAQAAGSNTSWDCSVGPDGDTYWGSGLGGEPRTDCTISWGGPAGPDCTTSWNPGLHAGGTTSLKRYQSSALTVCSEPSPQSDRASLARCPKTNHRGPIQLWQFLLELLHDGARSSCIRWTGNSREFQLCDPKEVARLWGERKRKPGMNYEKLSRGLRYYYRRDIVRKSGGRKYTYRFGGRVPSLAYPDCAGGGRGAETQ
# In short: as §1
# [16] = molecular target: T10, ELF3 (Homo sapiens, UniProt P78545 1-371); details: protein: recombinant; tags: N-terminal GST; dsDNA, one strand shown
# T10 sequence: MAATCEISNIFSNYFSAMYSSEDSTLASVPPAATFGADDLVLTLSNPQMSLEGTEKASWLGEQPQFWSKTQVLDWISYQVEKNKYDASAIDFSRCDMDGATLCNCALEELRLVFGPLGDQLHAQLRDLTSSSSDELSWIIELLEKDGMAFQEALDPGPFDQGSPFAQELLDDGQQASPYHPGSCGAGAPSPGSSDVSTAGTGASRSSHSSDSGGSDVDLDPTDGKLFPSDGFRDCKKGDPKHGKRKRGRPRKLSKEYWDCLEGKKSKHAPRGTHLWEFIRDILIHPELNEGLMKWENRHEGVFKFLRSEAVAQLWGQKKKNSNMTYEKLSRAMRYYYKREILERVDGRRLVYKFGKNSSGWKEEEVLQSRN
# In short: as §1
# [17] = molecular target: CRX (Homo sapiens, UniProt O43186 1-299); details: protein: recombinant; tags: N-terminal GST; dsDNA, one strand shown
# Chain of CRX (O43186 whole entry): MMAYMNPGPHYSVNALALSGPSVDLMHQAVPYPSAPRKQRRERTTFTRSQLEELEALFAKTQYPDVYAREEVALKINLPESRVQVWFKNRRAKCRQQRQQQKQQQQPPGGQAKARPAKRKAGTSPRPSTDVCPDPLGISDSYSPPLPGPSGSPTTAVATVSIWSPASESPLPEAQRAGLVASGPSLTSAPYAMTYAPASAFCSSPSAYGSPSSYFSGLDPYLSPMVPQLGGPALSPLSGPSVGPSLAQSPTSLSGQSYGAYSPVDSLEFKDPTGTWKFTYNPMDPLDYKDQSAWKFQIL
# In short: as §1
# [18] = molecular target: ETV1 (Homo sapiens, UniProt P50549 1-477); details: protein: recombinant; tags: N-terminal GST; dsDNA, one strand shown
# Chain of ETV1 (P50549 whole entry): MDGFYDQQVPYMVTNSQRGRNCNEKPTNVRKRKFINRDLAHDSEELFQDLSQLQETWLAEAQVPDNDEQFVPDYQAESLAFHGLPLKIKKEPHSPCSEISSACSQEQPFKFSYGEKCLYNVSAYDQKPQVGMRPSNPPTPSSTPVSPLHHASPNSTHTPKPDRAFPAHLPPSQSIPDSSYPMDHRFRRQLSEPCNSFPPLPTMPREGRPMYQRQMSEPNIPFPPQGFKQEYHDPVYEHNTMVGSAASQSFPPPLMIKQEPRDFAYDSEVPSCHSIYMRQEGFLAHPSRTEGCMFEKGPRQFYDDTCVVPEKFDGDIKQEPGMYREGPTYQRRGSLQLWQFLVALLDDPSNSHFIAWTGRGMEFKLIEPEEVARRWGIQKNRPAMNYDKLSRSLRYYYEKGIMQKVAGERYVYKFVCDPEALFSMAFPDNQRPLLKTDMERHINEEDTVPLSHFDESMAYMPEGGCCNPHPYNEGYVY
# In short: as §1
sequence,measurement,setting,value
TCACTA,binding signal,[1],"1.21 fold enrichment (6-mer frequency, TF over GST control)"
same,binding signal,[2],"1.22 fold enrichment (6-mer frequency, TF over GST control)"
same,binding signal,[3],"1.17 fold enrichment (6-mer frequency, TF over GST control)"
same,binding signal,[4],"1.17 fold enrichment (6-mer frequency, TF over GST control)"
same,binding signal,[5],"1.21 fold enrichment (6-mer frequency, TF over GST control)"
same,binding signal,[6],"1.17 fold enrichment (6-mer frequency, TF over GST control)"
same,binding signal,[7],"1.23 fold enrichment (6-mer frequency, TF over GST control)"
same,binding signal,[8],"1.25 fold enrichment (6-mer frequency, TF over GST control)"
same,binding signal,[9],"1.11 fold enrichment (6-mer frequency, TF over GST control)"
same,binding signal,[10],"1.06 fold enrichment (6-mer frequency, TF over GST control)"
same,binding signal,[11],"1.16 fold enrichment (6-mer frequency, TF over GST control)"
same,binding signal,[12],"1.16 fold enrichment (6-mer frequency, TF over GST control)"
same,binding signal,[13],"1.12 fold enrichment (6-mer frequency, TF over GST control)"
same,binding signal,[14],"1.28 fold enrichment (6-mer frequency, TF over GST control)"
same,binding signal,[15],"1.18 fold enrichment (6-mer frequency, TF over GST control)"
same,binding signal,[16],"1.19 fold enrichment (6-mer frequency, TF over GST control)"
same,binding signal,[17],"1.27 fold enrichment (6-mer frequency, TF over GST control)"
same,binding signal,[18],"1.06 fold enrichment (6-mer frequency, TF over GST control)"
